Results on one sequence are retold here after paper PMC7862700, “An all-to-all approach to the identification of sequence-specific readers for epigenetic DNA modifications on cytosine”.

Common to all, as to assay: DAPPL (digital affinity profiling via proximity ligation, sequencing); 10 mM Tris-HCl pH 7.5, 50 mM NaCl, 1 mM DTT, 4% glycerol, room temperature, 30 min; GST-TFs on glutathione beads, 16-mer random dsDNA library, 0.1% formaldehyde crosslink after washing; high values mean tight binding
Common to all, as to details: protein: recombinant; tags: N-terminal GST; dsDNA, one strand shown

One test has as its target T1, FLI1 (Homo sapiens, UniProt Q01543 1-452).
T1 sequence: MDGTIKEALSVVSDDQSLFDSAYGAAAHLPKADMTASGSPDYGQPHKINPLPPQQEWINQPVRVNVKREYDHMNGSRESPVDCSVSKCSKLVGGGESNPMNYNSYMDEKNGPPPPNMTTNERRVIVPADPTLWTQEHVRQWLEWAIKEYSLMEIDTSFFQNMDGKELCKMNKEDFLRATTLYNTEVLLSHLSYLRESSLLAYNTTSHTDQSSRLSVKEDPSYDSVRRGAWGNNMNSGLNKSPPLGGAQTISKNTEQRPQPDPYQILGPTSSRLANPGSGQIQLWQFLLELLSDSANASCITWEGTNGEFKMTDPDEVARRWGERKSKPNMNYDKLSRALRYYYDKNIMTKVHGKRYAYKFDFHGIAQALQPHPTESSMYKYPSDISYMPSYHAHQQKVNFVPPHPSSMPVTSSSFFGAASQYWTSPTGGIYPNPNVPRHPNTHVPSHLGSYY
The procedure, abridged: (§1)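 Beads coated with glutathione captured GST-fused human transcription factors that had been expressed in yeast, and the factors were then given DNA barcodes and pooled with a tag-only sample. The pools were incubated with 200 nmole of a random double-stranded 16-mer DNA library in Tris/NaCl/DTT/glycerol buffer for 30 min at room temperature, washed, crosslinked with 0.1% formaldehyde and proximity-ligated with BsaI/T4 ligase at 37 °C for 1 h. PCR amplification and Illumina NextSeq500 sequencing came last. Binding signal is each hexamer's read frequency for a factor divided by its frequency for the tag-only sample.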

For the next test, the target named is T2, ELK1 (Homo sapiens, UniProt P19419 1-428).
T2 sequence: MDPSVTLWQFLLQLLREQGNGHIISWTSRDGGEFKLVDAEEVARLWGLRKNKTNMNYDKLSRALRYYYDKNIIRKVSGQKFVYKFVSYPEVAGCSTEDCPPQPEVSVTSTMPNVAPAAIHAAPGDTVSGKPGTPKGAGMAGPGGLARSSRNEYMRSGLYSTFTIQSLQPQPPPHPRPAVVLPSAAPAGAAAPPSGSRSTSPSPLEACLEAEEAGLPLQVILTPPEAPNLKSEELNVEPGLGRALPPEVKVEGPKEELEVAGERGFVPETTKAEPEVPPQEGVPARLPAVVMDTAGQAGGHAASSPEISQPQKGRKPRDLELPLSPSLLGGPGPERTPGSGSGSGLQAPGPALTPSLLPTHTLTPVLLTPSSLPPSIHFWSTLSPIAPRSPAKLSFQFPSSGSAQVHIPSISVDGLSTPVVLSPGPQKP
In short, it runs like this:
as §1

A further test has as its target T3, GABPA (Homo sapiens, UniProt Q06546 1-454).
T3 sequence: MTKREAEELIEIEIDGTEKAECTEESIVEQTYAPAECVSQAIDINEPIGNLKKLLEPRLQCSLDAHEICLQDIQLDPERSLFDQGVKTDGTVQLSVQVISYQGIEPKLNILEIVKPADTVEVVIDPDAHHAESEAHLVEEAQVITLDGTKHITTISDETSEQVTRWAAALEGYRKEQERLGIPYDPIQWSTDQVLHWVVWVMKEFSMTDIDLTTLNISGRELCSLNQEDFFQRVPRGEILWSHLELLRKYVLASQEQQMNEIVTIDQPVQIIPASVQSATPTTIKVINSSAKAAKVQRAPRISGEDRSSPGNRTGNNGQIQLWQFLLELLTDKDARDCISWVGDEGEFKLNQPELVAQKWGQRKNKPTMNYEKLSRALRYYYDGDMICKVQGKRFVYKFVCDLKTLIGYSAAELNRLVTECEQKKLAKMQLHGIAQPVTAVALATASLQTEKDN
The procedure, abridged: as §1

The target in a further test is T4, ERG (Homo sapiens, UniProt P11308 1-479).
T4 sequence: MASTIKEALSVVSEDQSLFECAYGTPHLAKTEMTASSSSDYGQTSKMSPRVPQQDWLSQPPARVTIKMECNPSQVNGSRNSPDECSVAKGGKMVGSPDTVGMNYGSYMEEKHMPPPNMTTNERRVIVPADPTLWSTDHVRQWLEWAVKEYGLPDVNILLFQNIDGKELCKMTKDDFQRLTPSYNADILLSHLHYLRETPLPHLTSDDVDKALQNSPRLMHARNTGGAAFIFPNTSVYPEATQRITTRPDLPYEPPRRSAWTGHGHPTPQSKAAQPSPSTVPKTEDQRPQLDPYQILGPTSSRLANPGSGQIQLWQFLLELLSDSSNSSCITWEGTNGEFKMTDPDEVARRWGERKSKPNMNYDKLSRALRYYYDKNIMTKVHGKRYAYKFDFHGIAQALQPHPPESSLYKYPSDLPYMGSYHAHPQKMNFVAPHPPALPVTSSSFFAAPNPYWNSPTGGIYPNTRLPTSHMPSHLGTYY
In short, it runs like this: as §1

The target in a further test is ELF1 (Homo sapiens, UniProt P32519 1-619). The procedure, abridged:
as §1

The next test deals with SPI1 (Homo sapiens, UniProt P17947 1-270). In short, it runs like this: as §1
Another test has as its target SPIB (Homo sapiens, UniProt Q01892 1-262). In short, it runs like this: as §1
The next test has as its target T5, ELK3 (Homo sapiens, UniProt P41970 1-407).
T5 sequence: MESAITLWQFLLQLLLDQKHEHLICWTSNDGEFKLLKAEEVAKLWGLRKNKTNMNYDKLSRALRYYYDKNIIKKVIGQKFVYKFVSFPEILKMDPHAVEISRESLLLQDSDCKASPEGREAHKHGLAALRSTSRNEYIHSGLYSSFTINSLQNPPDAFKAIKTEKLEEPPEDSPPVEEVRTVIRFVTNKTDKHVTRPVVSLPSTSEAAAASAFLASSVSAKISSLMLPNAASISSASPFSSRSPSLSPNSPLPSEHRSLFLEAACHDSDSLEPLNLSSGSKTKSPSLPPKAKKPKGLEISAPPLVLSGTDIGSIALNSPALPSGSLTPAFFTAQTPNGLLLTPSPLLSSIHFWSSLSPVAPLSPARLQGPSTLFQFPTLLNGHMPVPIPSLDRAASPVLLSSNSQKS
The procedure, abridged: as §1

The target of the next test is T6, FEV (Homo sapiens, UniProt Q99581 1-238).
T6 sequence: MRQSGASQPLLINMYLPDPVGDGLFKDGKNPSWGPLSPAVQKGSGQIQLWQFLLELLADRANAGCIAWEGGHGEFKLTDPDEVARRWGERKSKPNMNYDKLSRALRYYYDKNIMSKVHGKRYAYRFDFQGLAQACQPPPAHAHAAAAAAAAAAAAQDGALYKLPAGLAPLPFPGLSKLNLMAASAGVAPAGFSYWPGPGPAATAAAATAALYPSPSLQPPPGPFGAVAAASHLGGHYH
In short, it runs like this: as §1

The target of the next test is ETV5 (Homo sapiens, UniProt P41161 1-510). In short, it runs like this: as §1
Sequence of ETV5 (P41161 whole entry): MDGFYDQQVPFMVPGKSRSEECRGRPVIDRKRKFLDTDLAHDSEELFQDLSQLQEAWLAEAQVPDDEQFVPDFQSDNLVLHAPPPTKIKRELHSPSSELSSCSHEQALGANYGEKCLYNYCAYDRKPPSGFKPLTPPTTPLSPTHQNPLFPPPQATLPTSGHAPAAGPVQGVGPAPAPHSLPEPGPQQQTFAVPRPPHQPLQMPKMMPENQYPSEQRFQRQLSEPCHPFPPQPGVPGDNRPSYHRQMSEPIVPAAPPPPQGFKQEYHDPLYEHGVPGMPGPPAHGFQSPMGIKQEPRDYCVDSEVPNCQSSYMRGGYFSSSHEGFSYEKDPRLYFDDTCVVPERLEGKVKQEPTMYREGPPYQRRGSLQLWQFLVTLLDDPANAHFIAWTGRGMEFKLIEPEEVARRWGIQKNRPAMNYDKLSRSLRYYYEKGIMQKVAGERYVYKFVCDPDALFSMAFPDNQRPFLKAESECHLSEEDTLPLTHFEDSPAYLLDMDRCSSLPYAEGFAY
In another test the target is T7, SPIC (Homo sapiens, UniProt Q8N5J4 1-248).
T7 sequence: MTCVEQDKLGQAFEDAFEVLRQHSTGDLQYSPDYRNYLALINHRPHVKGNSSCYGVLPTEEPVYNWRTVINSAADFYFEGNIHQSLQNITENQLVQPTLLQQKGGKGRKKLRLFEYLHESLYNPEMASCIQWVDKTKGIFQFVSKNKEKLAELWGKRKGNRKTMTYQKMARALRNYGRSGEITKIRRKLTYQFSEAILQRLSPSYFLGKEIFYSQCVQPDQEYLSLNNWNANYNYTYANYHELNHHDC
In short, it runs like this:
as §1

Another test concerns the target ELF4 (Homo sapiens, UniProt Q99607 1-663). The procedure, abridged:
as §1

Another test addresses ETV1 (Homo sapiens, UniProt P50549 1-477). In short, it runs like this: as §1
A further test deals with T8, ERF (Homo sapiens, UniProt P50548 1-548).
T8 sequence: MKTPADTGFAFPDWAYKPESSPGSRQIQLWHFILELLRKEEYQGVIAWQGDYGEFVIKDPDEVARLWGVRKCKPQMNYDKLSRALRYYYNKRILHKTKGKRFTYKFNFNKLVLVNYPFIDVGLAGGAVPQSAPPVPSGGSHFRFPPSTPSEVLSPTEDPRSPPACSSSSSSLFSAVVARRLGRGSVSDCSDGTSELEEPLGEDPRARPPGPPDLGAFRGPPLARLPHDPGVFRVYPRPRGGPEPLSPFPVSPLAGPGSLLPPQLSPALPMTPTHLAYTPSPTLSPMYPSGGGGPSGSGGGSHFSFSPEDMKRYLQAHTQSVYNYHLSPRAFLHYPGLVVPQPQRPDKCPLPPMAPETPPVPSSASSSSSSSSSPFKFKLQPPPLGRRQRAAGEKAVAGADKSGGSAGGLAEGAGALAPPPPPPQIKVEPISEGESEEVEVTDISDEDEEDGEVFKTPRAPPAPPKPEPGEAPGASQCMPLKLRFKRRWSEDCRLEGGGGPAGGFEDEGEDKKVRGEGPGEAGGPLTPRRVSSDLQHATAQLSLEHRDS
The procedure, abridged:
as §1

The next test has as its target T9, ETV3L (Homo sapiens, UniProt Q6ZN32 1-361).
T9 sequence: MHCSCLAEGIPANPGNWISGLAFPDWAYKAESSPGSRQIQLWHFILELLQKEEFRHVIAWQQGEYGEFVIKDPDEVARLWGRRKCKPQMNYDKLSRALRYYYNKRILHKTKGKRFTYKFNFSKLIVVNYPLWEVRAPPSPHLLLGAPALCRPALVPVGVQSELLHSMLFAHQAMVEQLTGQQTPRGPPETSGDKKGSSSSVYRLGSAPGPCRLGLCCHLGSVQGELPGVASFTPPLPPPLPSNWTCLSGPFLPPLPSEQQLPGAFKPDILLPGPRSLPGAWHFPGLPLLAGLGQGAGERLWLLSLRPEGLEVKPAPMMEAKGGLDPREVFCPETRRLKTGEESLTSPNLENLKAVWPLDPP
In short, it runs like this:
as §1

The next test deals with T10, ETS2 (Homo sapiens, UniProt P15036 1-469).
T10 sequence: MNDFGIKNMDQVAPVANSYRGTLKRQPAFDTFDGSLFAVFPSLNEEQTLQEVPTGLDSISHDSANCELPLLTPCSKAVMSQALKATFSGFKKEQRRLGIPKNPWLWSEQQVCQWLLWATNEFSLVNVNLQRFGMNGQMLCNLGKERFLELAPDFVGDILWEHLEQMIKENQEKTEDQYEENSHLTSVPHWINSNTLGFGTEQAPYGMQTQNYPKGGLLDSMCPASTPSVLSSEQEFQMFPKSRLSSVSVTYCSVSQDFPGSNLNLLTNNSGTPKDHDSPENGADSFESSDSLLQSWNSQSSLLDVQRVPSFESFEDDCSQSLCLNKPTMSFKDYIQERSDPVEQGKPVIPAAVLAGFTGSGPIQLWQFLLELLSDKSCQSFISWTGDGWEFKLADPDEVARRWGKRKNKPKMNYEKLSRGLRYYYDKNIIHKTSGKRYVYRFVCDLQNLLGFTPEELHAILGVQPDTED
In short, it runs like this:
as §1

For the next test, the target named is T11, ELF5 (Homo sapiens, UniProt Q9UKW6-2 1-255).
T11 sequence: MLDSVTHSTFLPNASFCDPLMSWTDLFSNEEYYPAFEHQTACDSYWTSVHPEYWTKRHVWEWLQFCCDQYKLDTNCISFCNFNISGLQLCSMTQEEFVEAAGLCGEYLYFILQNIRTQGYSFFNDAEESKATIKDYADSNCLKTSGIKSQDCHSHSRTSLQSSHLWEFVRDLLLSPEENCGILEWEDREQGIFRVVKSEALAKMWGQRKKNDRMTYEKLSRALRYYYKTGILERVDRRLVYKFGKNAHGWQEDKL
In short, it runs like this: as §1

A further test has as its target T12, ETV3 (Homo sapiens, UniProt P41162-2 1-143).
T12 sequence: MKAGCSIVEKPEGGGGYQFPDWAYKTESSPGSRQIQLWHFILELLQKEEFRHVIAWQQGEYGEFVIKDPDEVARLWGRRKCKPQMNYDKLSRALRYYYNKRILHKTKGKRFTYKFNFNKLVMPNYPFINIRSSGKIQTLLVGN
In short, it runs like this: as §1

A further test addresses ETV6 (Homo sapiens, UniProt P41212 1-452). In short, it runs like this: as §1

Sequence of ETV1 (P50549 whole entry): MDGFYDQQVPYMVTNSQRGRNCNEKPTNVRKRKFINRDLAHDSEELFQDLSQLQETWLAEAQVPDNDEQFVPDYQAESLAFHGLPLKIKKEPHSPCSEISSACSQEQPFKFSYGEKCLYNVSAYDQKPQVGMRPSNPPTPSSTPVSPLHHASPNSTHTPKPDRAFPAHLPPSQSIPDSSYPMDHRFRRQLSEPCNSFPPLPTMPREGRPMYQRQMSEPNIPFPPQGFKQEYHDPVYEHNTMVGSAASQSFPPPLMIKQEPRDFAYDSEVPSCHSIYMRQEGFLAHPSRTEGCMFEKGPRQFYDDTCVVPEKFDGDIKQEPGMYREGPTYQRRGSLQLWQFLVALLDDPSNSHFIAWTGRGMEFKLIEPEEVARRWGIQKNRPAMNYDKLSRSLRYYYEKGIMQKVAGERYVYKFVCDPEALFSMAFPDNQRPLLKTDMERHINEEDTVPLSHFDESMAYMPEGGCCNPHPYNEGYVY
Sequence of ELF1 (P32519 whole entry): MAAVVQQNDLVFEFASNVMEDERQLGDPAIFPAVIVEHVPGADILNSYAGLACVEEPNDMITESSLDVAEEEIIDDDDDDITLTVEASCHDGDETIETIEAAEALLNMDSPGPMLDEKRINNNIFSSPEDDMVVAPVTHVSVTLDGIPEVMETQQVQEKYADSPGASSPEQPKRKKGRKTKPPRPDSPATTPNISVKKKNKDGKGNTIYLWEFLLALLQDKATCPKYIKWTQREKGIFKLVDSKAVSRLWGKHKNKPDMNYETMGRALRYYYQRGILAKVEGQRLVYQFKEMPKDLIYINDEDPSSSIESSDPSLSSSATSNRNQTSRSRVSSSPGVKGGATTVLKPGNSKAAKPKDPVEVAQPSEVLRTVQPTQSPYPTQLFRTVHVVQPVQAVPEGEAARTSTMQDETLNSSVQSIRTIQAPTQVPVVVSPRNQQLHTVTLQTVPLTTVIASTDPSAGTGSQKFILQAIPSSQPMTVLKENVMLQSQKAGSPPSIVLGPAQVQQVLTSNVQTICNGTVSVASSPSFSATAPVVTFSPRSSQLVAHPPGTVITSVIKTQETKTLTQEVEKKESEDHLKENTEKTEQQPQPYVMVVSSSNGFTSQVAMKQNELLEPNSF
Sequence of ETV6 (P41212 whole entry): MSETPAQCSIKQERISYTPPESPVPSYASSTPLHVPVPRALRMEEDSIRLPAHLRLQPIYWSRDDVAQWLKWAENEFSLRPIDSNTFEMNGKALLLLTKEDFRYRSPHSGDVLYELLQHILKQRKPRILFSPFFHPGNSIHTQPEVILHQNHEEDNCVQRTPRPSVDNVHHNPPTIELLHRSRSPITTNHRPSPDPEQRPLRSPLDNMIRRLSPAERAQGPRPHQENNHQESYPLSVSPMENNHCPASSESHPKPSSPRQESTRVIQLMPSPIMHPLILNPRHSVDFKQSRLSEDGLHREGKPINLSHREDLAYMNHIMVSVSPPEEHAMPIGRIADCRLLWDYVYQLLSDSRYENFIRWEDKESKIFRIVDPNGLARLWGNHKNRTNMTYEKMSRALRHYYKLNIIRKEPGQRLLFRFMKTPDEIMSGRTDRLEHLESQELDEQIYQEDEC
Sequence of ELF4 (Q99607 whole entry): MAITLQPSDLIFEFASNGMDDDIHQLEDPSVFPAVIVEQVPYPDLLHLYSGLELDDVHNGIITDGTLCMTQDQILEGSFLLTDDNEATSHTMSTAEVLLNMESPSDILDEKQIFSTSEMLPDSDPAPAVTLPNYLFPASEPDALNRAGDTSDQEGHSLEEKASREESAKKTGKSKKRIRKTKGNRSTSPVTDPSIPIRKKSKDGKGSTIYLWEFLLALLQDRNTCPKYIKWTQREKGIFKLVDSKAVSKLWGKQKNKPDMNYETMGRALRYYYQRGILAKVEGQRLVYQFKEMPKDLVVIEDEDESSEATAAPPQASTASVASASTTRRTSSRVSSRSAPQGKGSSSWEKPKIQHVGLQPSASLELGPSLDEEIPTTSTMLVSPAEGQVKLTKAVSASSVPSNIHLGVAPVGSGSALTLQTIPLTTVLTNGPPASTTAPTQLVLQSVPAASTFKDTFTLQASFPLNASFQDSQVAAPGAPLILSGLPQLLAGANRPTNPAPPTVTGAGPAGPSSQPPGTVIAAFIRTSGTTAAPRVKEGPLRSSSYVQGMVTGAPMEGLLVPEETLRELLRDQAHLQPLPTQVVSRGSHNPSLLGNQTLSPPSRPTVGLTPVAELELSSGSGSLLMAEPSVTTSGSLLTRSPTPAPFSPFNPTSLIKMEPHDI
Sequence of SPIB (Q01892 whole entry): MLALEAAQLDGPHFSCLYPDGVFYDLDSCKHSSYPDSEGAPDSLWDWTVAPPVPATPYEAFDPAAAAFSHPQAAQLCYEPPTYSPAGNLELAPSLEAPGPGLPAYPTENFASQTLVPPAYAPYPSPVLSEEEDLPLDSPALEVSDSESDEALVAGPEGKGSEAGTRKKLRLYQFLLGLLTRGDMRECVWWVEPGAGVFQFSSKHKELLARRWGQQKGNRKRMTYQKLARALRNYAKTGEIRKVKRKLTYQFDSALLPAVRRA

Turning to CATCGC, the binding signal in the test with FLI1 was 1.08 fold enrichment (6-mer frequency, TF over GST control); with ELK1 it was 1.13 fold enrichment (6-mer frequency, TF over GST control); with GABPA, 1.13 fold enrichment (6-mer frequency, TF over GST control); in the test with ERG, 1.06 fold enrichment (6-mer frequency, TF over GST control); with ELF1, 1.06 fold enrichment (6-mer frequency, TF over GST control); with SPI1, 1.06 fold enrichment (6-mer frequency, TF over GST control). The binding signal in the test with SPIB was 1.1 fold enrichment (6-mer frequency, TF over GST control); with ELK3, 1.23 fold enrichment (6-mer frequency, TF over GST control); in the test with FEV it was 1.07 fold enrichment (6-mer frequency, TF over GST control); in the test with ETV5, 1.04 fold enrichment (6-mer frequency, TF over GST control); with SPIC it was 1.03 fold enrichment (6-mer frequency, TF over GST control); with ELF4, 1.13 fold enrichment (6-mer frequency, TF over GST control). Further, the binding signal in the test with ETV1 is 1.06 fold enrichment (6-mer frequency, TF over GST control); in the test with ERF, 1.06 fold enrichment (6-mer frequency, TF over GST control); in the test with ETV3L, 1.21 fold enrichment (6-mer frequency, TF over GST control); with ETS2, 1.14 fold enrichment (6-mer frequency, TF over GST control); in the test with ELF5, 1.03 fold enrichment (6-mer frequency, TF over GST control); with ETV3, 1.1 fold enrichment (6-mer frequency, TF over GST control). Moreover, in the test with ETV6, the binding signal is 1.02 fold enrichment (6-mer frequency, TF over GST control).
